Experiment in all cases: log2 ratio of Biotin-Ahx-Ub-VS probe labelling (fragment/DMSO); higher = less target engagement (more negative = stronger competition), active = hit call of the paper (q ≤ 0.05, log2 ratio ≤ -1)
Settings in all cases: compound concentration: 200 uM; treatment time: 3 h

The target in one assay is T1, OTUD6B (UniProt Q8N6M0).
T1 sequence (whole entry): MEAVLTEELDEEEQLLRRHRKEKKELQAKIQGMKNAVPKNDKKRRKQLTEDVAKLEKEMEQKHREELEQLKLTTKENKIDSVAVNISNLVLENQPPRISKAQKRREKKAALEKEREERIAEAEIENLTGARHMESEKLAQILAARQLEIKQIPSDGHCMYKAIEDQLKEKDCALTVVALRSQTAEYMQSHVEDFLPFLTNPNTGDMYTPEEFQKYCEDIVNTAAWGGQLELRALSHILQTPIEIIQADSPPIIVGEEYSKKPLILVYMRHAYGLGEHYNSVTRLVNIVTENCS
A digest of the protocol:
(§1)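 HEK293T lysate, 495 µg per sample in Tris/CHAPS/IGEPAL buffer with protease inhibitors, was treated in triplicate with fragment at 200 µM or vehicle for 3 h and then with Biotin-Ahx-Ub-VS at 0.5 µM final for 1 h. Labelled DUBs were NeutrAvidin-enriched, digested with LysC and trypsin, and run by diaPASEF LC-MS/MS. Spectronaut label-free quantities were global-median-normalised, and values are average log2 fragment/vehicle ratios by unpaired t-test on proteins with ≥2 unique peptides.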

The target in the next assay is T2, OTUD7B (UniProt Q6GQQ9).
T2 sequence (whole entry): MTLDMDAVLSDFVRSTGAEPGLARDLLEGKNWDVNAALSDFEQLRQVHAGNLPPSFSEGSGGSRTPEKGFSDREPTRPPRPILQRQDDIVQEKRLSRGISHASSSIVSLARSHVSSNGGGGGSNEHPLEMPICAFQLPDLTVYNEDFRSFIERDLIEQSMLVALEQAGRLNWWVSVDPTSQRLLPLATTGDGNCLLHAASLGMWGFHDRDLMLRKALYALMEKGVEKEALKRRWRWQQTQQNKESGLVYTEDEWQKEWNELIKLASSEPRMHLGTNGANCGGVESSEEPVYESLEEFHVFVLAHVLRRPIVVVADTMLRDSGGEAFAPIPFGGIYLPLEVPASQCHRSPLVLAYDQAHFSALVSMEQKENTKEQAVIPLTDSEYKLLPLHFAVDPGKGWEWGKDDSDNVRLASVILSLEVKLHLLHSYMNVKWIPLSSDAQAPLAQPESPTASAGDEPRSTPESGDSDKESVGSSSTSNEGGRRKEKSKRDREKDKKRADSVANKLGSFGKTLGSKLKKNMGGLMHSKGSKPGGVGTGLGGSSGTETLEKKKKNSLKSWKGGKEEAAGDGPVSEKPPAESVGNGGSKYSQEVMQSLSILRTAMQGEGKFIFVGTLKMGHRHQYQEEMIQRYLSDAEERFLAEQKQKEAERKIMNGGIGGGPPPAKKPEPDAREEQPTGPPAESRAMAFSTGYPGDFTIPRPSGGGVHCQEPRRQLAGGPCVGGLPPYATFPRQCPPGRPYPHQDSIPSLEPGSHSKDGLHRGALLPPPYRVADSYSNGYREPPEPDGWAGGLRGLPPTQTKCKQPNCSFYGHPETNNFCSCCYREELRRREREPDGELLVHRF
Put shortly:
as §1

The target of another assay is PRPF8 (UniProt Q6P2Q9). Put shortly: as §1
In a further assay the target is T3, PSMD7 (UniProt P51665).
T3 sequence (whole entry): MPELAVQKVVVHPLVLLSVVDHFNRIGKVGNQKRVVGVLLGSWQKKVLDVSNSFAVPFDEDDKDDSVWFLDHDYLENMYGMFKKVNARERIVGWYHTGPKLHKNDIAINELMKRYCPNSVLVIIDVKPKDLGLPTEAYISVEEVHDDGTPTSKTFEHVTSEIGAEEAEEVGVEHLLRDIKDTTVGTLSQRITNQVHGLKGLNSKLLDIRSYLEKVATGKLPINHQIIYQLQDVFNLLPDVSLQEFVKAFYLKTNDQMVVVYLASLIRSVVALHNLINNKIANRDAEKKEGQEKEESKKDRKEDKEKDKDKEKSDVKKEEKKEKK
A digest of the protocol:
as §1

In another assay the target is UCHL1 (UniProt P09936). Put shortly: as §1
Sequence of UCHL1 (P09936 whole entry, looked up): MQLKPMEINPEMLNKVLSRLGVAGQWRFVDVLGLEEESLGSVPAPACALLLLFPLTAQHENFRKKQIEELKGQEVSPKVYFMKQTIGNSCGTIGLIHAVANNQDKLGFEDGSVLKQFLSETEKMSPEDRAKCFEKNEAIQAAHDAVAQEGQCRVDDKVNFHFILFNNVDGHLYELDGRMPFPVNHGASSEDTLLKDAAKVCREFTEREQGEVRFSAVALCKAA
In the next assay the target is T4, UCHL3 (UniProt P15374).
T4 sequence (whole entry): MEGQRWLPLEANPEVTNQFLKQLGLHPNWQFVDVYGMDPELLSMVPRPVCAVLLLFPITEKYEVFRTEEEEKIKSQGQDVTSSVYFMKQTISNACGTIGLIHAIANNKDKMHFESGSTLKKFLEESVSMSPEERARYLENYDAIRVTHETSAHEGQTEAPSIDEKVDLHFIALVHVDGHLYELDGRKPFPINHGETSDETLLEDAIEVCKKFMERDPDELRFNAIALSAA
A digest of the protocol: as §1

For a further assay, the target named is T5, UCHL5 (UniProt Q9Y5K5).
T5 sequence (whole entry): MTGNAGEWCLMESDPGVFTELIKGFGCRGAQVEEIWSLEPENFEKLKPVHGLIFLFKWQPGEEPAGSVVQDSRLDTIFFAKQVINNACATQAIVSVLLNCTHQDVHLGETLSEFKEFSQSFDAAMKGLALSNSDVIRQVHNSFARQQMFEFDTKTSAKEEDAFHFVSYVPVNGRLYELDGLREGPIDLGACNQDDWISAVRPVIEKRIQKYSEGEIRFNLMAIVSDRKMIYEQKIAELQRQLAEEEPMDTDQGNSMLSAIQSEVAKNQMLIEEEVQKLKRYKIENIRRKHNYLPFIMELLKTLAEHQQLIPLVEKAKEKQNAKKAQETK
A digest of the protocol: as §1

The next assay concerns the target USP10 (UniProt Q14694). Put shortly:
as §1

Another assay concerns the target T6, USP15 (UniProt Q9Y4E8).
T6 sequence (whole entry): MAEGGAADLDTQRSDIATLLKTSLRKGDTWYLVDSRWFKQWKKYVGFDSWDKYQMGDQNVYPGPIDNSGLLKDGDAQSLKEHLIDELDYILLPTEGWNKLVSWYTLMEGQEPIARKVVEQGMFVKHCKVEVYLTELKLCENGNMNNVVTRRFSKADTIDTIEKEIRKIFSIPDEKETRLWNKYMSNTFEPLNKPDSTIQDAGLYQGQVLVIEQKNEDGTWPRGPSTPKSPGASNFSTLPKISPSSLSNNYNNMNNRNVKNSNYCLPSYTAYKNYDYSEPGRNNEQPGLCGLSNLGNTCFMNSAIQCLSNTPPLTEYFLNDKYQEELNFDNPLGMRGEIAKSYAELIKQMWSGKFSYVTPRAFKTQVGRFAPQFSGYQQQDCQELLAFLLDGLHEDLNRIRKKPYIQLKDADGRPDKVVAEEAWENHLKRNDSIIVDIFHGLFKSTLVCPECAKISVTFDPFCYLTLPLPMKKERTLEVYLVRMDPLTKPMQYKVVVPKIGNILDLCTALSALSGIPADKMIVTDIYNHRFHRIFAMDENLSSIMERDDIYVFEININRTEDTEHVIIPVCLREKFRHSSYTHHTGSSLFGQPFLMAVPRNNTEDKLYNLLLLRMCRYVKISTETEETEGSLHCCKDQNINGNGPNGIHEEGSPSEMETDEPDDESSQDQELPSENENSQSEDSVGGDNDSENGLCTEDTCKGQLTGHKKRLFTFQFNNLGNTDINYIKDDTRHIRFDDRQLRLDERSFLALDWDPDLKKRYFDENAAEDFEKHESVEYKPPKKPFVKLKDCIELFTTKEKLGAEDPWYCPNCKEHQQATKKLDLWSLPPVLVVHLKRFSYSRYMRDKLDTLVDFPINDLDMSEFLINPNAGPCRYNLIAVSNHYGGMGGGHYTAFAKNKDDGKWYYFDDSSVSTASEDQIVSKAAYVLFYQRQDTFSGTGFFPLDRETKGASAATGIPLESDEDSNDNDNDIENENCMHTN
Put shortly:
as §1

The target in a further assay is USP16 (UniProt Q9Y5T5). Put shortly: as §1
Sequence of USP16 (Q9Y5T5 whole entry, looked up): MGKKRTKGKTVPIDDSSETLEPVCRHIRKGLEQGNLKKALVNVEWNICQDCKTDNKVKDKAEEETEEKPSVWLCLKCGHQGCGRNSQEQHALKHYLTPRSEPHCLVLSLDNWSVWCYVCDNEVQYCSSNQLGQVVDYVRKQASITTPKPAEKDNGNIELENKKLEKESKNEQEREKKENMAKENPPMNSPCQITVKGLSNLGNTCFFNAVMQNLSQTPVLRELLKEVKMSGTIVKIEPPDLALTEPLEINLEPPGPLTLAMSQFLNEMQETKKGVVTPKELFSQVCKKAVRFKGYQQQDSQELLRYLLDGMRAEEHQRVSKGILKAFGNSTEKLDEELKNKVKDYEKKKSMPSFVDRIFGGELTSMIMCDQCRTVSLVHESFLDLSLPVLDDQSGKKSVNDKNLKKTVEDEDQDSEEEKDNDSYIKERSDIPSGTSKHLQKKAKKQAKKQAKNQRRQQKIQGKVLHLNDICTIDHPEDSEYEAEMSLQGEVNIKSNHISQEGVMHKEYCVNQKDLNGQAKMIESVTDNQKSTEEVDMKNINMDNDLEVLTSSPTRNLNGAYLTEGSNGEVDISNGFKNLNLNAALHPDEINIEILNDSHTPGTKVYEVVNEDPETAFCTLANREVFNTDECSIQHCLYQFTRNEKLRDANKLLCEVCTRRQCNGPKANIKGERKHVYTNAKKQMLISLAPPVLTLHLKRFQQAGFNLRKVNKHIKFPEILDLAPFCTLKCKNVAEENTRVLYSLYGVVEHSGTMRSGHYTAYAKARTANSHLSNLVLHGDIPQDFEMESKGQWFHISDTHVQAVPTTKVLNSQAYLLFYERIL

Unmarked numbers belong to inactive results.

Sequence of USP10 (Q14694 whole entry): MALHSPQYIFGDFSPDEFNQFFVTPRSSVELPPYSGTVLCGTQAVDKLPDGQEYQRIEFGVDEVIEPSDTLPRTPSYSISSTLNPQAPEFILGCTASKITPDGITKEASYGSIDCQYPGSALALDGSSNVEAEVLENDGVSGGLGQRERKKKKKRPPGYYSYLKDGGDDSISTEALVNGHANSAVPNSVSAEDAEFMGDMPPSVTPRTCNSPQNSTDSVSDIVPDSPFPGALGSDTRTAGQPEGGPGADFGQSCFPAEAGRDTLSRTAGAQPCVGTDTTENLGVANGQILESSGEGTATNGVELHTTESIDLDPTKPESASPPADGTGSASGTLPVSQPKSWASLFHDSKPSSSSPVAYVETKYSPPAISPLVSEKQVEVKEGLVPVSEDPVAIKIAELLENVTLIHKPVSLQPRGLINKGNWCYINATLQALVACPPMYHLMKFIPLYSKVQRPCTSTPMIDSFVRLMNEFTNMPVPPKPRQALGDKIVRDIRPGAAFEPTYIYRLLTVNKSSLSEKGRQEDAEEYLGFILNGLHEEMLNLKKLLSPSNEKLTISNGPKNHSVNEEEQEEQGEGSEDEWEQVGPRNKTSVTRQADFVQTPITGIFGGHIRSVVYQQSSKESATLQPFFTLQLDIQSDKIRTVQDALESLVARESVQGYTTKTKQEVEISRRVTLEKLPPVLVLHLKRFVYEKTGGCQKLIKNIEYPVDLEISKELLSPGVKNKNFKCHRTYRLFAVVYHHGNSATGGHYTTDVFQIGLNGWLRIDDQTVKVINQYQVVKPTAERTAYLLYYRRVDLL

As to `C#Cc1cccc(NC(=O)CCl)c1`, the “log2 ratio of Biotin-Ahx-Ub-VS probe labelling” value in the assay with OTUD6B was -0.196; with OTUD7B, -1.43 (active); with PRPF8, 0.296; with PSMD7, -0.0915; with UCHL1, -1.61 (active); in the assay with UCHL3, -1.39 (active). Besides, the “log2 ratio of Biotin-Ahx-Ub-VS probe labelling” value is -0.324 with UCHL5, -0.0542 with USP10, -0.414 with USP15 and -0.23 with USP16.
